Data as given in PubChem BioAssay (NCATS).
Records with an inconclusive call do not appear. Where a call stands in place of a potency, no number is given. The source made the active and inactive calls. Calls follow the shape of the dose curve; as a rule, active = well fitted inhibition curve with a large enough effect; inconclusive = small, poorly fitted or top-dose-only effect; inactive = no such curve, though single readings can be large or run the other way.

What follows are compounds tested against Retinaldehyde dehydrogenase 3 (Homo sapiens) (UniProt P47895) (assay: qHTS for Inhibitors of the Aldehyde Dehydrogenase Family (ALDH1A3) Primary screen (AID 2061315)). Conditions: ALDH inhibition qHTS; series mostly up to 56 µM.

Compound | Potency
FC(F)(F)c1cc(-c2nc3ccccc3s2)cc(C(F)(F)F)c1 | inactive
Cc1cccc(-c2csc(N3CCC(C(N)=O)CC3)n2)c1 | inactive
C[C@@H]1COCCN1c1cc(C2(S(C)(=O)=O)CC2)nc(-c2cccc3[nH]ccc23)n1 | inactive
Cn1c2cc(S(C)(=O)=O)sc2c2cnn(Cc3ccccc3F)c(=O)c21 | inactive
C=C1C(=O)O[C@@H]2/C=C(/C)[C@@H](OC(C)=O)C/C=C(\C)C[C@@H](OC(=O)/C(=C/CO)CO)[C@@H]12 | inactive
Fc1cnc(-c2ccccc2C(F)F)nc1NCC1CCN(c2cnccn2)C1 (stereo not given) | inactive
C=C(C)C(=O)O[C@H]1/C(C=O)=C\CC/C(CO)=C/[C@H]2OC(=O)C(=C)[C@@H]2[C@@H]1OC | inactive
O=C1Cc2cc(S(=O)(=O)N3CCN(c4ccc(CO)cc4)CC3)ccc2N1 | inactive
O=C1CCCC2=C1C(c1[nH]ncc1Cl)N=C(c1nc3ccccc3o1)N2 (stereo not given) | inactive
Cc1cc(/C=C2/C(=O)Nc3ccccc32)cc(C)c1O | inactive
Cc1cnc(-c2ccccc2C(C)C)nc1NCc1ccc(-c2cccc(S(N)(=O)=O)c2)cc1 | inactive
O=S(=O)(c1ccc2nc(Cl)c(Cl)nc2c1)N1CCN(S(=O)(=O)c2c(F)cccc2F)CC1 | inactive
CCCCN1C(=O)c2ccccc2C1=O | inactive
O=[S+]([O-])(Nc1ccccc1)c1ccc(NCc2ccc(Cl)cc2O)cc1 | inactive
Cc1cc2c(s1)c1cnn(Cc3cc(C(F)(F)F)cc(Cl)c3F)c(=O)c1n2C | inactive
NCCCC(=O)Nc1ccc(Cl)cc1C(=O)c1ccc[nH]1 | inactive
O=C1CCCC2=C1C(c1[nH]ncc1Cl)NC(=NCc1ccncc1)N2 (stereo not given) | inactive
Cc1csc(CNc2ncnc3ccc(-c4cccc(Cl)c4)cc23)c1 | inactive
N#Cc1ccc(NS(=O)(=O)c2ccc3c(c2)CCC(=O)N3)cc1 | inactive
COc1cccc(O)c1CNc1ccc(S(=O)(=O)Nc2nccs2)cc1 | inactive

Compound | Potency
Cc1cc(NS(=O)(=O)c2ccc(NC(=O)Cc3cccc4ccccc34)cc2)no1 | inactive
C[C@H]1CN(S(=O)(=O)c2ccc3c(c2)OCCO3)CCN1S(=O)(=O)c1c(F)cccc1F | inactive
O=C(OCC#CCSc1nnc(-c2cccc3ccccc23)o1)c1sc2ccccc2c1Cl | inactive
Cc1cc(NS(=O)(=O)c2ccc(NC(=O)C(C)(C)c3ccc(Cl)c(Cl)c3)cc2)no1 | inactive
O=C1CCc2cc(S(=O)(=O)Nc3ccc4ncccc4c3)ccc2N1 | inactive
COc1nccc(-c2nc(Nc3ccc(F)c(F)c3)c3ccccc3n2)c1Cl | inactive
COc1ccc(OC)c(C2=Nn3c(nnc3-c3ccccc3C)SC2)c1 | inactive
c1ccc2c(Nc3ccn[nH]3)nc(-c3ccncc3)nc2c1 | inactive
COc1ccc(C2Nc3ccccc3C(=O)N2Cc2ccc3c(c2)OCO3)cc1COc1c(C)cc(NC(C)=O)cc1C (stereo not given) | inactive
O=C1c2ccccc2C(=O)N1c1ccc(O)cc1 | inactive
Cc1cc(N[S+](=O)([O-])c2ccc(NC(=O)Cc3ccccc3Cl)cc2)no1 | inactive
O=[S+]([O-])(c1c(F)cccc1F)N1CCN([S+](=O)([O-])c2csc3ccccc23)CC1 | inactive
Cc1ccc(C(=O)Oc2ccc(-c3nc4ccccc4[nH]3)cc2)cc1Br | inactive
CC(=O)Nc1sc2c(c1-c1cccc3c1sc1ccccc13)CCNC2 | inactive
O=C1c2ccccc2C(=O)N1c1ccc2ncccc2c1 | inactive
Cc1ccc(C(=O)Nc2ccc(N3CCCCC3)cc2)cc1 | inactive
CC(=O)Nc1sc2c(c1-c1ccccc1F)CCNC2 | inactive
Cc1cc(-c2ccccc2)nc2c(C(=O)Nc3ccc(Cl)c(Cl)c3)cnn12 | inactive
O=C(Nc1ccc([S+](=O)([O-])Nc2nccs2)cc1)c1ncn[nH]1 | inactive
COc1ccc(C2c3c(N)nc(CCCc4ccccc4)nc3Oc3ccc4ccccc4c32)cc1OC (stereo not given) | inactive
